NPR2 activator = GC-B (human) receptor activation; HEK293-GC-B cells, CNP EC30, cGMP TR-FRET; 0% at EC30 CNP, 100% saturating CNP; activation, % at 10 µM; 370,000 compounds, 0.11% hits;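 active = activation at 10 µM reaching about 35% in either raw or pattern-adjusted values, limit read from the data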
TLR4-MyD88 BLA = TLR4-MyD88 interaction inhibition in cells; O00206+Q99836; HeLa CL3-4 TLR4/MyD88 BLA complementation, FRET ratio; inhibition, % at 8.4 µM; 200,000 compounds, 0.18% hits; AID 861; in the data active = inhibition above about 25%;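 note: 0% = vehicle and 100% = reference inhibitor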
NOD2-RIPK2 inh = inhibitors of human NOD2-RIPK2 interaction; CHO BLA complementation NOD2-RIPK2, CCF4 ratio; inhibition, % at 4.98 µM; 360,000 compounds, 0.38% hits; AID 624267; in the data active = inhibition above about 21%;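 note: 0% = vehicle only and 100% = reference blocker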
Neddyl block = cullin neddylation inhibition; TR-FRET cullin neddylation, biochemical; 360,000 compounds, 0.58% hits; P61081+Q13564; inhibition, % at 25 µM; in the data active = inhibition above about 36%
Target sequence (P61081 whole entry, looked up): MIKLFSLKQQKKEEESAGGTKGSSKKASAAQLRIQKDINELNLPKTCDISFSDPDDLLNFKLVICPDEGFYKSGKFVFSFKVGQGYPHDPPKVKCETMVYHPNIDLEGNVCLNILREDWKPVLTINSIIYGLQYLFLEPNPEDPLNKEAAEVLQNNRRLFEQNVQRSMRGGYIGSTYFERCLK
Target sequence (Q13564 whole entry, looked up): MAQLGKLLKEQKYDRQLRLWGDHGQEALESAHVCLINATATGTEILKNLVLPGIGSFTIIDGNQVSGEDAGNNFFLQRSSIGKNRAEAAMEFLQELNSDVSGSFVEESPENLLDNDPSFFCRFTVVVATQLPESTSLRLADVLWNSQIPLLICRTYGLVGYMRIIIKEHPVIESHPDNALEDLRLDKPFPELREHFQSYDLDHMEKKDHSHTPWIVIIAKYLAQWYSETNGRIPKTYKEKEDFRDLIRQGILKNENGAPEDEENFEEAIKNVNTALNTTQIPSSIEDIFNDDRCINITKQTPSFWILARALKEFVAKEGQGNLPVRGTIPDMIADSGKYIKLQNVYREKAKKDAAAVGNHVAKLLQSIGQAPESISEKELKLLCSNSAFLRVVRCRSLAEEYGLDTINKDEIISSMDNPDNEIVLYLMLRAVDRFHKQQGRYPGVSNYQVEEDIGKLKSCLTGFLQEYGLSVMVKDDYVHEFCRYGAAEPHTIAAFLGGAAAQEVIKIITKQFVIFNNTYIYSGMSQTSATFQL
GC-A act = GC-A (human) enzyme activation; HEK293 GC-A cells, cGMP TR-FRET, EC30 ANP; 0% at EC30 ANP, 100% saturating ANP; activation, % at 10 µM; AID 1671463; P16066; 370,000 compounds, 0.14% hits; in the data active = activation above about 40%
TLR9-MyD88 inh = TLR9-MyD88 interaction inhibition; inhibition, % at 4.98 µM; Q9NR96+Q99836; 340,000 compounds, 0.21% hits; CHO BLA complementation TLR9-MyD88, CCF4 FRET ratio;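 active = inhibition above the mean over all tested compounds plus 3 SD, cut at about 21% in these data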;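 note: 0% = DMSO only wells and 100% = clavulanate BLA inhibitor control wells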
NOD2-RIPK2 conf = confirmation of human NOD2-RIPK2 interaction inhibitors. shares compounds with NOD2-RIPK2 inh. CHO cells, NOD2-RIPK2 BLA complementation, CCF4 FRET. inhibition, % at 4.98 µM. 1,200 compounds, 70% hits. AID 624370;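 active = mean inhibition across replicates above a set limit taken from the earlier primary screen, cut at about 21% in these data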;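 note: 0% = DMSO-only wells and the high end = clavulanate BLA-blocked wells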
BLA counter = hits BLA reporter in NOD2-RIPK2 inhibitor counterscreen; 1,200 compounds, 57% hits; CHO BLA reporter, CCF4 FRET ratio; shares compounds with NOD2-RIPK2 inh; inhibition, % at 4.98 µM;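 active = mean inhibition above the low-control mean inhibition plus three low-control SD, cut at about 11% in these data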;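 note: 0% = DMSO only wells and 100% = clavulanate high control wells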
Active calls of the source: *; x = no result shown. Shown are actives, neighbours in structure and some others; about 1.2% of the full set was active somewhere.

SMILES	NPR2 activator	TLR4-MyD88 BLA	NOD2-RIPK2 inh	Neddyl block	GC-A act	TLR9-MyD88 inh	NOD2-RIPK2 conf	BLA counter
CC(C)c1[nH]nc2c1C(c1ccccc1)NC2=O (configuration not stated)	9	x	x	x	6	x	x	x
CCOC(=O)C1CCN(C(=O)c2ccc(OCC(=O)Nc3ccc(OCC)cc3)c(OC)c2)CC1	3	x	-5	-2	3	2	x	x
O=C(N/N=C/c1c(O)n(-c2ccc(Cl)cn2)c(=O)c2ccccc12)C1CC1	-3	-5	4	8	9	3	x	x
O=C(Nc1cnccn1)c1csc2ccccc12	-4	-3	33*	-11	0	-1	-4	-3
COc1ccc(NC(=O)C(c2ccccc2)n2c(=O)c(-c3cc4ccccc4[nH]3)nc3ccccc32)cc1 (configuration not stated)	2	x	47*	x	1	x	42*	65*
CC(=O)/C(=N\Nc1ccccc1Cl)Sc1cccc2cccnc12	-8	-21	-2	-10	-19	-1	x	x
CCOCCCNC(=O)/C(C#N)=C/c1ccc([N+](=O)[O-])o1	7	24	26*	7	11	20	54*	27*
Cc1ccc2nc(N(CCN(C)C)C(=O)/C=C/c3cccs3)sc2c1	-9	-15	22*	16	-5	16	32*	25*
CCCC1CCC2(CC1)CCC2OC(=S)NCc1cccc(OC)c1 (configuration not stated)	2	x	x	x	-5	x	x	x
O=C(c1ccccc1)N1C(=O)C(c2ccccc2)Oc2ccccc21 (configuration not stated)	-1	x	-9	1	4	-6	x	x
C=CC(=O)N1C/C(=C/c2ccc(F)cc2)C(=O)/C(=C\c2ccc(F)cc2)C1	6	x	54*	10	9	16	64*	9
Cc1ccc(-c2nn(-c3ccccc3)cc2CN(Cc2ccccc2)C(=O)c2ccco2)o1	19	-3	36*	-18	7	8	2	-7
NS(=O)(=O)c1ccc(N2N=C(c3ccccc3)CC2c2ccccc2Br)cc1 (configuration not stated)	1	x	8	x	-1	-5	x	x
COc1ccc(/C=N\NC(=O)c2ccccc2F)cc1COc1ccc(F)cc1F	-6	x	9	5	4	9	x	x
Nc1ccccc1C#Cc1ccc([N+](=O)[O-])cc1	-3	x	26*	-30	4	18	4	19*
COC(=O)c1ccc2c(c1)C(C)(C)C(/C=C/c1ccc(O)cc1)=[N+]2C	-4	-5	26*	x	-5	16	71*	-5
CCCN1C(=O)S/C(=C/c2ccc(N3CCOCC3)o2)C1=O	0	x	41*	-350	5	15	6	5
COc1cc(/C=C/[N+](=O)[O-])ccc1OC(=O)/C=C/c1ccc(F)cc1	1	x	38*	5	18	1	56*	-2
O=c1c(O)c(-c2ccc(O)c(O)c2)oc2cc(O)ccc12	-10	x	25*	33	24	20	29*	28*
COc1ccc2c3c(cccc13)C(=O)CC2	4	x	27*	-38	5	0	2	5
N#Cc1ccc2sn(-c3ccccc3)c(=O)c2c1	0	x	25*	-11	20	10	50*	12*
COc1ccc2c(c1OC)C(=O)OC2	-3	-7	-9	14	-6	2	x	x
COc1ccccc1C(=O)NNC(=O)c1cc2ccccc2cc1O	-1	x	3	30	1	1	x	x
O=C(Nc1cc2c3c(c1)CC(=O)N3CCC2)C1CC1	-4	x	-11	7	0	-6	x	x
CCOC(=O)Cc1cc(=O)n2[nH]c(-c3ccccc3)c(-c3ccccc3)c2n1	10	-19	7	x	8	11	x	x
CCCCN(C(=O)c1ccc2c(c1)S(=O)(=O)N=C1CCCCCN12)c1c(N)n(CC(C)C)c(=O)[nH]c1=O	-5	x	3	14	4	-1	x	x

Screening data from PubChem.
